A short description of assay [1]: ATG_NFI_CIS: Attagene CIS-FACTORIAL HepG2 Assay for human Nuclear Factor I (NFI) (AID 2282989). The conditions noted are these: HepG2 cis-regulatory reporter, NFI response element transcription; actives raise or lower the signal. A digest of the protocol:
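Reporter transcription driven by endogenous transcription factors in HepG2 cells; 24 h treatment. Quantitation by labelled RT-PCR fragments on capillary electrophoresis, gain- or loss-of-signal relative to DMSO.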

Assay [2] concerns the target Myc proto-oncogene protein (Homo sapiens) (UniProt P01106). Put plainly: ATG_Myc_CIS: Attagene CIS-FACTORIAL HepG2 Assay for human Myelocytomatosis (Myc) Proto-Oncogene Transcription Factor (AID 2282990). The note with it: HepG2, Attagene cis-reporter transcription factor activity; actives raise or lower the signal. A digest of the protocol: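 DMSO-normalised, bidirectionally fitted reporter mRNA signal. HepG2 cells transfected with cis reporter constructs, treated 24 h; transcripts detected by RT-PCR, 6-FAM primer extension and CE.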

Assay [3] can be described thus: ATG_NF_kB_CIS: Attagene CIS-FACTORIAL HepG2 Assay for human Nuclear Factor Kappa B (NF-kB) (AID 2282991). The note with it: HepG2 Attagene cis-factorial NF-kB reporter mRNA; actives raise or lower the signal. A digest of the protocol:
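Read-out: reporter transcript levels quantified by RT-PCR plus capillary electrophoresis of 6-FAM-labelled, HpaI-cut fragments. Transfected HepG2 cells, 24 h compound exposure, endogenous NF-kB-driven cis element; gain or loss scored versus DMSO.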

Assay [4] is described as follows: ATG_NRF2_ARE_CIS: Attagene CIS-FACTORIAL HepG2 Assay for human Nuclear Factor Erythroid 2 Related Factor 2 (NFR2) response to Antioxidant Response Elements (ARE) (AID 2282992).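 As to AC50: reporter mRNA level measured by RT-PCR and capillary electrophoresis fluorescence.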 The note with it: HepG2 Attagene ARE/NRF2 reporter, transcription factor activity; actives raise or lower the signal. The method, boiled down: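 HepG2 cells transiently transfected with multiplexed cis-element reporter constructs, 24 h after chemical dosing; reporter mRNA quantified by RT-PCR, fluorescent primer extension, HpaI digestion and capillary electrophoresis. Bidirectional fit relative to DMSO.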

Assay [5] deals with Cellular tumor antigen p53 (Homo sapiens) (UniProt P04637). As to the kind of experiment: ATG_p53_CIS: Attagene CIS-FACTORIAL HepG2 Assay for human p53 Transcription Factor (AID 2282994). The conditions noted are these: HepG2 p53 cis-element reporter, Attagene mRNA; actives raise or lower the signal. The method, boiled down:
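HepG2 cells transiently transfected with cis-regulated multiple reporter transcription units, dosed 24 h. Reporter mRNA measured by RT-PCR, 6-FAM primer extension, HpaI digestion and capillary electrophoresis; bidirectional fit relative to DMSO.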

Assay [6] has as its target human Peroxisome Proliferator-activated Receptor alpha (PPARa), PPARA (gene 5465) (UniProt Q07869). Put plainly: ATG_PPARa_TRANS: Attagene TRANS-FACTORIAL HepG2 Assay for human Peroxisome Proliferator-activated Receptor alpha (PPARa) (AID 2283001; active = hit-call score of the fitted dose curve at least 0.9, where 1 is the maximum). A digest of the protocol: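 Gain-of-signal endpoint: reporter mRNA induction relative to DMSO, detected by fluorescent RT-PCR and capillary electrophoresis. HepG2 cells transiently carried GAL4-UAS-driven reporter units plus NR-Gal4 fusion; exposure lasted 24 h.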

Assay [7] concerns the target human Retinoic Acid Receptor beta (RARb), RARB (gene 5915) (UniProt P10826). As to the kind of experiment: ATG_RARb_TRANS: Attagene TRANS-FACTORIAL HepG2 Assay for human Retinoic Acid Receptor beta (AID 2283004; active = hit-call score of the fitted dose curve at least 0.9, where 1 is the maximum). The method, boiled down: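 HepG2 cells were transiently transfected with GAL4-UAS reporter units that report activity of exogenous chimeric NR-Gal4 proteins, then exposed to compound for 24 h. Reporter mRNA was quantified by RT-PCR with capillary electrophoresis fluorescence, as gain of signal over DMSO.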

For assay [8], the target named is Peroxisome proliferator-activated receptor gamma (Homo sapiens) (UniProt P37231). Put plainly: ATG_PPARg_TRANS: Attagene TRANS-FACTORIAL HepG2 Assay for human Peroxisome Proliferator-activated Receptor-gamma (PPARg) (AID 2283007; active = hit-call score of the fitted dose curve at least 0.9, where 1 is the maximum). A digest of the protocol: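 Read-out: reporter mRNA induction, detected by fluorescence after RT-PCR and capillary electrophoresis. Transiently transfected human HepG2 liver cells carrying a chimeric NR-Gal4 construct were dosed for 24 h; activity was fitted upward relative to DMSO.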

The target in assay [9] is Nuclear receptor subfamily 1 group I member 2 (Homo sapiens) (UniProt O75469). Put plainly: ATG_PXR_TRANS: Attagene TRANS-FACTORIAL HepG2 Assay for human Pregnane X Receptor (PXR) (AID 2283008; active = hit-call score of the fitted dose curve at least 0.9, where 1 is the maximum). The method, boiled down:
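HepG2 cells transiently transfected with GAL4-UAS reporter units and PXR-Gal4 chimera, exposed 24 h. Reporter mRNA quantified by RT-PCR, fluorescent labelling, HpaI digestion and capillary electrophoresis; gain of signal vs DMSO.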

For assay [10], the target named is human RAR-related Orphan Receptor beta (RORb), RORB (gene 6096) (UniProt Q92753). Put plainly: ATG_RORb_TRANS: Attagene TRANS-FACTORIAL HepG2 Assay for human RAR-related Orphan Receptor beta (RORb) (AID 2283010; active = hit-call score of the fitted dose curve at least 0.9, where 1 is the maximum). The method, boiled down:
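HepG2 cells transiently transfected with GAL4-UAS reporter units expressing chimeric NR-Gal4 protein; reporter mRNA measured 24 h after dosing by RT-PCR, 6-FAM labelling and capillary electrophoresis. Gain-of-signal fitted relative to DMSO baseline.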

Assay [11] can be described thus: ATG_Oct_MLP_CIS: Attagene CIS-FACTORIAL HepG2 Assay for human Octamer-Binding Transcription Factor (Oct) (AID 2282993). The note with it: HepG2 Attagene cis-factorial Oct reporter, mRNA; actives raise or lower the signal. A digest of the protocol:
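Transfected HepG2 cells, 24 h treatment. Reporter mRNA quantified by RT-PCR–capillary electrophoresis; bidirectional fitting against DMSO.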

The target of assay [12] is human Peroxisome Proliferator-activated Receptor delta (PPARd), PPARD (gene 5467) (UniProt Q03181). As to the kind of experiment: ATG_PPARd_TRANS: Attagene TRANS-FACTORIAL HepG2 Assay for human Peroxisome Proliferator-activated Receptor delta (PPARd) (AID 2283002; active = hit-call score of the fitted dose curve at least 0.9, where 1 is the maximum). The method, boiled down:
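Measured quantity: GAL4-UAS reporter transcript induction in HepG2 after 24 h chemical dosing, with NR-Gal4 chimeras supplied by transient transfection. Detection by RT-PCR and capillary electrophoresis; upward fit against DMSO.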

The target in assay [13] is human Retinoic Acid Receptor gamma (RARg), RARG (gene 5916) (UniProt P13631). Put plainly: ATG_RARg_TRANS: Attagene TRANS-FACTORIAL HepG2 Assay for human Retinoic Acid Receptor gamma (RARg) (AID 2283009; active = hit-call score of the fitted dose curve at least 0.9, where 1 is the maximum). The method, boiled down: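 HepG2 transiently transfected with GAL4-UAS reporter units and chimeric NR-Gal4 constructs; 24 h compound exposure. Reporter mRNA quantified by RT-PCR, FAM labeling, HpaI digestion and capillary electrophoresis; gain-of-signal versus DMSO.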

The nature of assay [14]: BSK_3C_TissueFactor: BioMAP Diversity Plus: 3C Assay for Tissue Factor Biomarker Activity (AID 2282997). The note with it: BioMAP 3C HUVEC, tissue factor biomarker readout; actives raise or lower the signal. A digest of the protocol:
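HUVEC were treated 24 h, then surface tissue factor measured by ELISA and fitted bidirectionally against DMSO. Parallel SRB total-protein staining assessed overt cytotoxicity at the same time point.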

Assay [15] in a line: BSK_3C_uPAR: BioMAP Diversity Plus: 3C Assay for Urokinase-type plasminogen activator receptor (uPAR) Biomarker Activity (AID 2282998). The note with it: BioMAP 3C HUVEC, uPAR biomarker ELISA; actives raise or lower the signal. The method, boiled down: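 Readout: ELISA for surface uPAR. System: human umbilical vein endothelial primary cells, 24 h after chemical exposure. Analysis: bidirectional fit, DMSO baseline.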
Background: An ELISA detects its analyte on a solid surface through an enzyme-linked reagent.

Assay [16] can be described thus: BSK_3C_VCAM1: BioMAP Diversity Plus: 3C Assay for Vascular cell adhesion molecule 1 (VCAM1) Biomarker Activity (AID 2282999). The conditions noted are these: BioMAP 3C HUVEC, VCAM1 ELISA, cytokine-stimulated; actives raise or lower the signal. A digest of the protocol: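 Human umbilical vein endothelial cells were dosed with compound for 24 h, after which cell-surface VCAM-1 was quantified by ELISA. Bidirectional curve fitting used DMSO as negative control and activity baseline.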

A short description of assay [17]: BSK_4H_Eotaxin3: BioMAP Diversity Plus: 4H Assay for Eotaxin 3 Biomarker Activity (AID 2283000).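 Also: CCL26 protein level quantified by ELISA in parallel with SRB cytotoxicity check.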 The conditions noted are these: primary human endothelial cells (HUVEC); actives raise or lower the signal. A digest of the protocol:
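Eotaxin-3 (CCL26) levels were measured by ELISA in HUVEC primary cultures 24 h post-dosing. Gain or loss of signal was fitted in both directions, with DMSO serving as baseline and negative control.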

Read-out in assay [18]: Intercellular Adhesion Molecule 1 (ICAM1), ICAM1 (gene 3383)
As to the kind of experiment: BSK_3C_ICAM1: BioMAP Diversity Plus: 3C Assay for Intercellular Adhesion Molecule 1 (ICAM1) Biomarker Activity (AID 2283003). The note with it: primary human endothelial cells (HUVEC); actives raise or lower the signal. A digest of the protocol:
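HUVEC primary cells stimulated under 3C conditions; ICAM1 measured by ELISA 24 h after compound dosing. Curves fitted bidirectionally against the DMSO baseline. Overt cytotoxicity checked by SRB staining of parallel cultures.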

Assay [19] is described as follows: BSK_3C_Proliferation: Cell Proliferation Assessment in the BioMAP Diversity Plus: 3C Assay (AID 2283006). The conditions noted are these: primary human endothelial cells (HUVEC). A digest of the protocol: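 Subconfluent HUVEC (3C system) cultured with chemical; relative cell number read at 48 h by sulforhodamine B total-protein staining (0.1% SRB after 10% TCA fixation, 560 nm). Bidirectional fit relative to DMSO.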

In PubChem BioAssay (EPA / NIEHS) one finds outcome and AC50 data, which are given here for seven compounds.

The structures appear in SMILES notation. Records with an inconclusive call do not appear. The source made the active and inactive calls. The calls were made as follows, unless noted: active = hit-call score of the fitted dose curve at least 0.9, where 1 is the maximum; inactive = score below 0.9.

Sequence of Myc proto-oncogene protein (Homo sapiens) (P01106 whole entry, looked up): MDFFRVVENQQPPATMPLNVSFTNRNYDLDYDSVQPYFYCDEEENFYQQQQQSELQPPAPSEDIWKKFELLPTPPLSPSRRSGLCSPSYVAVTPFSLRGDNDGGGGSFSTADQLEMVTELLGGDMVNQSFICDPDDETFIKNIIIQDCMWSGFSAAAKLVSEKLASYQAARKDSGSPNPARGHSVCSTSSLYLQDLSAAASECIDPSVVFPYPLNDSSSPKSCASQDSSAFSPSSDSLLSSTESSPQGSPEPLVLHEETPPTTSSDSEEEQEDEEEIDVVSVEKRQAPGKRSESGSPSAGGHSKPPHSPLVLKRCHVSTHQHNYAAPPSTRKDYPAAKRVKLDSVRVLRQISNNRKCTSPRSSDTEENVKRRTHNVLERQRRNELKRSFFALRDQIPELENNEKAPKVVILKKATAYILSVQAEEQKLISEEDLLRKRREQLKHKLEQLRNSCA
Sequence of Cellular tumor antigen p53 (Homo sapiens) (P04637 whole entry, looked up): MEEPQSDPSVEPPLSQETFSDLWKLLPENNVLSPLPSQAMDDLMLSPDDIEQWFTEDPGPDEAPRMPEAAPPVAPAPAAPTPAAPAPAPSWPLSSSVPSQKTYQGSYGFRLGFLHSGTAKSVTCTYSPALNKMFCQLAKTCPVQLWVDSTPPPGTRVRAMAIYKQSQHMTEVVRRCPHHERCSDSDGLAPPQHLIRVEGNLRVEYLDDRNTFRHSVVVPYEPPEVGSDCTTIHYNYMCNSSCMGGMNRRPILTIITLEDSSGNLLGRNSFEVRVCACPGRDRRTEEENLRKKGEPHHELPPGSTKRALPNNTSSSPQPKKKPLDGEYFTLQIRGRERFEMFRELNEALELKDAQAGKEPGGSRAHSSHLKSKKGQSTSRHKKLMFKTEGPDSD
Sequence of human Peroxisome Proliferator-activated Receptor delta (PPARd), PPARD (gene 5467) (Q03181 whole entry, looked up, the tested form may be a part): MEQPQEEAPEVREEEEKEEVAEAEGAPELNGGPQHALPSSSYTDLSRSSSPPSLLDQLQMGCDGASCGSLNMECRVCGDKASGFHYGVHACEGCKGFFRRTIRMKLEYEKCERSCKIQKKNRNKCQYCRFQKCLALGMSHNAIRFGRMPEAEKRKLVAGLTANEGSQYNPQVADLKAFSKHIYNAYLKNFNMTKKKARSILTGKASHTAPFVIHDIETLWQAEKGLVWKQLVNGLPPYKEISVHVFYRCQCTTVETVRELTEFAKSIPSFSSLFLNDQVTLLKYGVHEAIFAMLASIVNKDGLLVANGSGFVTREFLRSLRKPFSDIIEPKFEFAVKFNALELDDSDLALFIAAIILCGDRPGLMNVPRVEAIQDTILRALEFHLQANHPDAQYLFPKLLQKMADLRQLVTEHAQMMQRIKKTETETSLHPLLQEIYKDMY
Sequence of Peroxisome proliferator-activated receptor gamma (Homo sapiens) (P37231 whole entry, looked up, the tested form may be a part): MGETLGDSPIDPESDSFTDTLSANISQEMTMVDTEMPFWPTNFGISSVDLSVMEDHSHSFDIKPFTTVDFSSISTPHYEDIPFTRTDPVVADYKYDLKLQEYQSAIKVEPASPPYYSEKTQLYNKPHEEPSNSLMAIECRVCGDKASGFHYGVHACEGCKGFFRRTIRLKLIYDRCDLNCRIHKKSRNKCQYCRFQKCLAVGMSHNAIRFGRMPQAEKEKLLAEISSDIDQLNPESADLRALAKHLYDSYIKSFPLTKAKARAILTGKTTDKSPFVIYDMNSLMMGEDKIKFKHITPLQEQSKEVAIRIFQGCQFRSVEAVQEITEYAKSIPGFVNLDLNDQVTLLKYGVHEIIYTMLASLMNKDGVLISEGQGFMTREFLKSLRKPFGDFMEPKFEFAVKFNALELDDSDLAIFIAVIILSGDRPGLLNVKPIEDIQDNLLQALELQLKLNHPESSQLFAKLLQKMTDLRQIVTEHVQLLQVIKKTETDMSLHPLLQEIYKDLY
Sequence of human Retinoic Acid Receptor beta (RARb), RARB (gene 5915) (P10826 whole entry, looked up, the tested form may be a part): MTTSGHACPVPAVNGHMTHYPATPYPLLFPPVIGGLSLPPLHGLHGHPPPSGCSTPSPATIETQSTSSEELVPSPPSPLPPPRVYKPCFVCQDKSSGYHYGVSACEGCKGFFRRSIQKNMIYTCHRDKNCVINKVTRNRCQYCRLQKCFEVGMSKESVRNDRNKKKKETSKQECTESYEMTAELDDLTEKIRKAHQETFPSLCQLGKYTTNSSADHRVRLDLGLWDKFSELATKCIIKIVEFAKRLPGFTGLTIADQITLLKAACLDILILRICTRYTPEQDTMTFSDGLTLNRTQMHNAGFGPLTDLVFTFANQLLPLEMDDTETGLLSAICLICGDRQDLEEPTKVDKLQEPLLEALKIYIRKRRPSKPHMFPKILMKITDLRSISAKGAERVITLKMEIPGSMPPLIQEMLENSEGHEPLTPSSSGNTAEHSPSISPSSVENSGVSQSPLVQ
Sequence of Nuclear receptor subfamily 1 group I member 2 (Homo sapiens) (O75469 whole entry, looked up, the tested form may be a part): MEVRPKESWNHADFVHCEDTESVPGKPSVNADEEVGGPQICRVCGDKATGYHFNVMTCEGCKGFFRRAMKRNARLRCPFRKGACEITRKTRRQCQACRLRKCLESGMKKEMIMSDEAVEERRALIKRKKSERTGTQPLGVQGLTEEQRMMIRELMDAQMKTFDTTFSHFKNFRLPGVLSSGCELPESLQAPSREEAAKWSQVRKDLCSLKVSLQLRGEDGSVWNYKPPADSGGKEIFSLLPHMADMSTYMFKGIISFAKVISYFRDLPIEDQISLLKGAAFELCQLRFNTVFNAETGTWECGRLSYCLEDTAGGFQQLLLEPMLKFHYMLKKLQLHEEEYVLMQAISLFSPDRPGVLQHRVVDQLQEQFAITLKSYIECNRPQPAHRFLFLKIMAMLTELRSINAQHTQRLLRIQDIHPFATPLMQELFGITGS
Sequence of human Retinoic Acid Receptor gamma (RARg), RARG (gene 5916) (P13631 whole entry, looked up, the tested form may be a part): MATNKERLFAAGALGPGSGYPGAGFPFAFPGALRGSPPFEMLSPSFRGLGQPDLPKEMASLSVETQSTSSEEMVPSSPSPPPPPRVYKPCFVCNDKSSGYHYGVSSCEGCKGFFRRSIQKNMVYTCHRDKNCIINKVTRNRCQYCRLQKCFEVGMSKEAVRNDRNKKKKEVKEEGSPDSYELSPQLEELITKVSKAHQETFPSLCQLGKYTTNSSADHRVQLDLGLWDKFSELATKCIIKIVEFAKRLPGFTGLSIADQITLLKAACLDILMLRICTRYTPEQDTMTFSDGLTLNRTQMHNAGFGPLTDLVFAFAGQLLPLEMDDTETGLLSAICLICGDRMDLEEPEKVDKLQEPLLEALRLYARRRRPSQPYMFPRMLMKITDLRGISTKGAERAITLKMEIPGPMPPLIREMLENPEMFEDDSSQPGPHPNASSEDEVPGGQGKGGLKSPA
Sequence of human Peroxisome Proliferator-activated Receptor alpha (PPARa), PPARA (gene 5465) (Q07869 whole entry, looked up, the tested form may be a part): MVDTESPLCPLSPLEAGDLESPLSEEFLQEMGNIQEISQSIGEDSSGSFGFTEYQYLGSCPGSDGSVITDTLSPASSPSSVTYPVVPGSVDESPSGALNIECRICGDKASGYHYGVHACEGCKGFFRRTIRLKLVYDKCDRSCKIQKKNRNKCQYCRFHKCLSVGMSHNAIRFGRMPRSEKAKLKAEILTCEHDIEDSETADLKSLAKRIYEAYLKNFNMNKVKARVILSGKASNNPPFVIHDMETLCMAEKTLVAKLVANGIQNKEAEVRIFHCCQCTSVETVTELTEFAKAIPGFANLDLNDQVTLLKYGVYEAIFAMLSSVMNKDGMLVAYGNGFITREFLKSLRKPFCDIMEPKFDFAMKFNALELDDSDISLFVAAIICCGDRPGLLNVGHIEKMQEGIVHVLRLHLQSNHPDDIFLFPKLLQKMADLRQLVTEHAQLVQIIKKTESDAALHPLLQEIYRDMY
Sequence of human RAR-related Orphan Receptor beta (RORb), RORB (gene 6096) (Q92753 whole entry, looked up, the tested form may be a part): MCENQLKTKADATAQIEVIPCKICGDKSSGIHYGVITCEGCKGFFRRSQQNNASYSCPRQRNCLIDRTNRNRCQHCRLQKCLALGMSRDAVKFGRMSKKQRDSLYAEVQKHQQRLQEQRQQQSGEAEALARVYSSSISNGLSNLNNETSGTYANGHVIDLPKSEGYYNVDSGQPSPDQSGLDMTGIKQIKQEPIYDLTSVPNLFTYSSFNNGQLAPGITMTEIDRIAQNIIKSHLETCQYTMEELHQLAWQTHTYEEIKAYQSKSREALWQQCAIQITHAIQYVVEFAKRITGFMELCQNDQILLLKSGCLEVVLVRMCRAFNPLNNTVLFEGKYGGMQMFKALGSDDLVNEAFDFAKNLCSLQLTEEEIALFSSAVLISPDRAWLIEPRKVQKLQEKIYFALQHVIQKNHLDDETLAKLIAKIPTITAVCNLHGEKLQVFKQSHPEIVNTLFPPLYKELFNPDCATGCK

For `CC(C)C1=CC2=CC[C@@H]3[C@](C)(CCC[C@@]3(C)C(=O)O)[C@H]2CC1`, the compound was called inactive in [1], in assay [2], in [5], in assay [6], in [7] and in assay [10]. The AC50 – broadly, the midpoint of the concentration-response curve, whichever way the signal moves – was 157 µM (active) in [3], 19.8 µM (active) in [4], 43.9 µM (active) in assay [8] and 1.55 µM (active) in assay [9].

For `CCOCC(=O)O`, the compound was classed as inactive in assay [1], in assay [2], in assay [3], in assay [4], in assay [11] and in assay [12]. In addition, the outcome in assay [9] was inactive.

Regarding `O=S(=O)(Oc1ccc(Cl)cc1Cl)c1ccccc1`, the outcome in assay [1], in assay [2], in [3], in [11] and in assay [12] was inactive. In addition, the AC50 in assay [4] is 11.5 µM (active); in assay [8], 29.5 µM (active); in assay [9], 2.19 µM (active).

`C[Si](C)(CCCN)O[Si](C)(C)CCCN`: the outcome in assay [1], in assay [2], in [3], in [4], in assay [11] and in assay [8] was inactive. In [13], the result was inactive.

Consider `O=C1OC(=O)c2cc(Oc3ccc4c(c3)C(=O)OC4=O)ccc21`, for which the outcome in assay [1], in [2], in assay [3], in assay [4], in [11] and in [6] was inactive. Also, the compound was called inactive in assay [7].

For `CCOC(=O)NNc1nncc2ccccc12`, the compound was classed as inactive in assay [1], in assay [2], in [3], in assay [4], in assay [5] and in [12]. Further, the compound was called inactive in assay [7], in [9] and in [13].

Take `CCCCNc1ccc(NCCCC)c2c1C(=O)c1ccccc1C2=O`: the compound was classed as inactive in assay [1], in [2], in assay [3], in assay [5], in assay [14] and in assay [15]. The result in assay [16], in assay [17], in assay [18], in assay [19], in assay [8] and in assay [9] was inactive. Further, in assay [4], the AC50 is 1.47 µM (active).
